Reference: PubChem BioAssay AID651599 (National Center for Advancing Translational Sciences (NCATS), 2012)
Records with an inconclusive call do not appear. Values without a mark were called inactive. Active and inactive are the calls of the source. Calls come from the whole dose curve; as a rule, active = well fitted inhibition curve with a large enough effect; inconclusive = small, poorly fitted or top-dose-only effect; inactive = no such curve, though single readings can be large or run the other way.

target: Tumor susceptibility gene 101 protein (Homo sapiens) (UniProt Q99816); assay: qHTS Assay for Iinhibitors of HIV-1 Budding by Blocking the Interaction of PTAP/TSG101: Hit Validation in TR assay; settings: Tsg101 binding domain + Texas Red-labeled PTAP peptide, fluorescence polarization, 20 min; series mostly up to 57.5 µM; activity change, negative = inhibition: at the top concentration
Sequence (Q99816 whole entry, looked up, the tested form may be a part): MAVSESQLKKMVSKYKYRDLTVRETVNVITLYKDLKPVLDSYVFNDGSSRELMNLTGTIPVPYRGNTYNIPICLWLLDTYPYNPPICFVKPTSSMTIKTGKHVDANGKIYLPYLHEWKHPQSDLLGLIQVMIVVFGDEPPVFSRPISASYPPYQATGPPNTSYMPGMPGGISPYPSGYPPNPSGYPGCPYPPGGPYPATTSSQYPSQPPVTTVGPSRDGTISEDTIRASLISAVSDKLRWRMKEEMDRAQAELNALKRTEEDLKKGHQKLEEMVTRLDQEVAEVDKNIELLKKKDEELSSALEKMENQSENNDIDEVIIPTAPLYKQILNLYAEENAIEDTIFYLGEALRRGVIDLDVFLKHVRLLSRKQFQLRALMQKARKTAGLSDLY
Summary of the method: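 Texas Red-PTAP peptide (50 nM) binding to Tsg101 binding domain (10 uM), both final, in pH 7.5 HEPES buffer, read as polarization after 20 min at room temperature; compounds pinned before peptide addition.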
% is set by controls: 0 for no effect and ±100 for the full control effect; potency is the fitted concentration of half-maximal effect.

SMILES | activity change, negative = inhibition | Potency
Cc1nn(C)c(C)c1N1C(=O)c2cccc3c(N)ccc(c23)C1=O | -1.15% | –
CN1CCc2c(sc(NC(=O)CSc3ccc(F)cc3)c2-c2nc3ccccc3s2)C1 | -9.11% | –
Cc1cccc(N=Nc2c(O)[nH]c3ccc(F)cc23)c1 | -2.4% | –
CCOc1ccc(Cn2c3ccc(OC)cc3c3nc4ccccc4nc32)cc1 | 22.9% | –
CC(C)(C)c1ccc(C2C3=C(CCCC3=O)NC3=C2C(=O)c2ccccc23)cc1 (centres undefined) | -7.08% | –
CCOC(=O)/C(C#N)=C\c1ccc(N2CCN(C/C=C/c3ccccc3)CC2)cc1 | 11.5% | –
O=C1/C(=C/c2ccco2)Oc2c1ccc(O)c2CN1CCCCC1 | -10.8% | –
COc1ccc(-n2nc(C(=O)Nc3ccc(OC)c(OC)c3)c3c4ccccc4n(C)c3c2=O)cc1 | -9.28% | –
Cn1c(=O)c(Nc2ccc(O)cc2)c2c3c(cccc31)C(=O)c1ccccc1-2 | -2.4% | –
O=C1c2cccc3c([N+](=O)[O-])ccc(c23)C(=O)N1c1ccc(Cl)cn1 | -5.67% | –
C/C(N)=C(/C#N)C(=O)CSc1ncnc2ccccc12 | -2.93% | –
Cc1ccc(C)c2nc3sc(C(=O)N4CCCc5ccccc54)c(N)c3cc12 | 27.2% | –
Cc1ccc(N2C(=O)C3C(C(=O)c4ccccc4)=NN(c4ccccc4)C3C2=O)cc1 (centres undefined) | -18.9% | –
COc1cccc(/C(O)=C/c2nc3ccc(C(=O)NCCc4ccc(Cl)cc4)cc3[nH]c2=O)c1 | 1.36% | –
CN1CCC2(CC1)C1CN(C)CC=C1C(C#N)=C(N)C2(C#N)C#N (centres undefined) | 420% | –
O=[N+]([O-])c1cc(Cl)c2cccnc2c1O | -23.7% | –
C=CCn1c(=N)c(S(=O)(=O)c2ccc(C)c(C)c2)cc2c(=O)n3ccccc3nc21 | -10.9% | –
COc1ccc(OC)c2cc3ccccc3cc12 | -3.96% | –
Cc1nn(-c2ccccc2)c(N2CCCC2)c1/C=C1\N=C(c2ccc(F)cc2)OC1=O | -23% | –
Cc1c2ccccc2nc2c(F)c(NCCO)c(F)c(F)c12 | 11.2% | –

SMILES | activity change, negative = inhibition | Potency
CC(=O)c1cccc(-n2nnnc2SCC(=O)Nc2cc(C)on2)c1 | 2.31% | –
CC(=O)N1c2ccccc2C(=O)C1N1CCCCC1 (centres undefined) | 7.64% | –
CCCCCCc1cc2cc(C(=O)NC)c(=N)oc2cc1O | -3.42% | –
COc1ccccc1NC(=O)c1sc2nc(Cc3ccccc3)cc(C(F)(F)F)c2c1N | 44.1% | –
CCCCn1c(=O)[nH]c2nc3cc(N)ccc3nc2c1=O | – | 11.6 µM (active)
CC(=O)n1c(C=Nc2ccc(Cl)cc2)c(O)c2ccccc21 | -21.5% | –
C=CCOc1ccc(C2C(C(=O)c3cccs3)=C(O)C(=O)N2c2nnc(C)s2)cc1 (centres undefined) | -3.83% | –
O=C(NCc1cccc(F)c1)c1cccc2c1C(=O)c1ccc(N3CCCC3)cc1S2(=O)=O | 33.2% | –
O=C1/C(=N\S(=O)(=O)c2cccs2)C([n+]2cccc(Cc3ccccc3)c2)=C([O-])c2ccccc21 | 2.05% | –
CSCC(C)N1CCC(n2nccc2NC(=O)CCCc2ccccc2)CC1 (centres undefined) | 15.5% | –
Cn1c(=O)c2nc3ccc(NC(=O)C(F)(F)F)cc3nc2n(C)c1=O | -13.7% | –
CCN(CC)c1ccc2cc(-c3nc(-c4ccc(OC)cc4)cs3)c(=O)oc2c1 | 467% | –
COc1ncnc2c1NC1=C(S2)C(=NCCC(=O)O)CC(C)(C)C1 | -7.13% | –
CSC1=NSC2=NC(=O)/C(=C/c3coc4ccc(O)cc4c3=O)C(=N)N12 | -29.3% | –
O=[N+]([O-])c1ccc(Sc2cccc[n+]2[O-])c2nonc12 | 4.85% | –
CCN1CCc2c(sc(NC(=O)CSc3ccccc3)c2-c2nc3ccccc3s2)C1 | 7.92% | –
Nc1ccc2nc3c(=O)[nH]c(=S)[nH]c3nc2c1 | -13% | –
COc1ccc(CNS(=O)(=O)c2cc3c(cc2Cl)N(C(C)=O)CCO3)cc1 | -7.94% | –
CC1CCN(Cc2c(O)ccc3c2O/C(=C\c2ccco2)C3=O)CC1 | 17.8% | –
